Shown are actives, neighbours in structure and some others; about 3.7% of the full set was active somewhere.
tim10-1 inh: inhibits growth of tim10-1 mutant yeast; S. cerevisiae tim10-1 ts strain growth, BacTiter-Glo, 24 h; actives 2.2% (n = 330,000); inhibition, % at 20 µM;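 active = inhibition of at least 40%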;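 also: mutant grown at 25 °C; 0% = DMSO wells with yeast and 100% = wells holding no yeast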
V-ATPase pH: regulators of yeast V-ATPase proton transport. response, % at 10 µM. AID 504577. actives 0.37% (n = 350,000). S. cerevisiae, pHLuorin cytosolic pH fluorescence; in the data active = response mostly above about 7.3%, no sharp cut-off; inactive = mostly below about 5.4%; also: actives read high
tim23-1 inh: tim23-1 yeast growth inhibition | actives 1.3% (n = 330,000) | inhibition, % at 20 µM | S. cerevisiae tim23-1 growth, BacTiter-Glo luminescence, 24 h | AID 463212;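 active = growth inhibition of the mutant yeast at or above 50%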;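 also: temperature-sensitive mutant grown at 25 °C; plate controls were DMSO-treated mutant yeast for no effect and medium wells lacking yeast for full effect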
TIM10 inh: inhibits growth of TIM10 yeast strain. S. cerevisiae TIM10 strain growth, BacTiter-Glo luminescence, 24 h. inhibition, % at 10 µM. actives 1.4% (n = 330,000);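 active = inhibition of 40% or more at the single tested concentration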;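 also: wild-type TIM10 isogenic control strain grown at permissive 25 °C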
PfHsp90 set2: inhibits growth of yeast expressing Plasmodium falciparum Hsp90; S. cerevisiae expressing PfHsp90, BacTiter-Glo ATP, 48 h; yeast lacking PDR1 and PDR3 efflux regulators; inhibition, % at 9.4 µM; actives 0.32% (n = 310,000); AID 504621;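 active = every replicate shows inhibition above about 80%, whatever the replicate mean, limit read from the data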;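 also: 0% = DMSO neutral controls and 100% = 20 µM radicicol positive controls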
tim10-1 conf: tim10-1 yeast growth inhibition, confirmed. shares compounds with tim10-1 inh. S. cerevisiae tim10-1 ts strain growth, BacTiter-Glo, 24 h. inhibition, % at 20 µM. actives 56% (n = 7,400). AID 463213;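 active = inhibition of yeast growth at or above a set limit in either of two repeat tests at 20 µM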;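 also: tim10-1 mutant grown at permissive 25 °C to find synthetic lethal compounds; 0% = DMSO yeast wells and 100% = medium wells without yeast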
An asterisk follows results filed as active; / = no result shown.

SMILES	tim10-1 inh	V-ATPase pH	tim23-1 inh	TIM10 inh	PfHsp90 set2	tim10-1 conf
COc1cc(C(c2c(C)[nH][nH]c2=O)c2c(C)[nH][nH]c2=O)ccc1OC(C)C	40*	1	31	35	13	42*
O=C(N/N=C/c1ccc(O)cc1)NC12CC3CC(CC(C3)C1)C2	50*	2	41	32	8	35*
CCN(CC)c1ccc(NC(=O)CCCCCN2C(=O)c3ccccc3C2=O)cc1	46*	-1	43	33	/	42*
COc1ccccc1N1CCN(C(=O)c2cc3sccc3n2C)CC1	43*	1	40	33	17	46*
COc1cccc(CNC(=O)c2ccc(F)c(S(=O)(=O)N3CCCCC3)c2)c1	/	3	/	/	/	/
CC(C)OC(=O)CSc1nc(N)c(C#N)c(-c2cccs2)c1C#N	16	-1	10	6	/	/
Cc1ccc(-n2cccc2/C=C2\C(=N)N3N=C(C(C)C)SC3=NC2=O)cc1	42*	-1	46	20	-65	26
Cc1cccc(C)c1OCC(O)Cn1c2ccccc2c2ccccc21 (stereo unspecified)	45*	4	10	31	/	5
NC(=O)CCC(C(=O)O)N1C(=O)C2C3CCC(C3)C2C1=O (stereo unspecified)	/	-2	/	/	/	/
O=C(Cn1c(O)c(/C=C2\C=Nc3ccc(Br)cc32)sc1=O)N1CCCC1	52*	-2	40	34	-14	30
Cc1cccc(COc2ccccc2C(=O)OCC(=O)N(C)c2c(N)n(Cc3ccccc3)c(=O)[nH]c2=O)c1	6	2	8	18	-5	/
CCOc1ccc(/C=C(\C#N)C(=O)Nc2cccnc2)cc1	-7	-1	1	-6	21	/
Cc1ccc(CNC(=O)C2CCCN(C(=O)Nc3ccc(F)cc3)C2)cc1 (stereo unspecified)	-32	-6	-6	2	0	/
Cn1ncc(Br)c1C(=O)N/N=C/c1ccc(OS(=O)(=O)c2ccccc2)cc1	45*	-3	30	35	/	25
C=CCc1cc(Cl)ccc1OCCn1ccnc1	18	13	21	12	-19	/
CCOC(=O)/C(=C\c1ccc([N+](=O)[O-])o1)NC(=O)c1ccccc1	47*	-2	44	34	-27	42*
O=C(/C=C/Nc1ccccc1Oc1ccccc1)c1ccco1	43*	0	29	23	6	16
COc1cccc(C(=O)Nc2ccc(NC(=O)Cc3ccccc3)cc2)c1	4	0	15	-15	-20	/
Cc1ccc(CNC(=O)COc2cc(O)c3c(c2)OC(C)(C)CC3=O)cc1	44*	4	30	8	-13	3
CC(C)C[C@H](NC(=O)OC(C)(C)C)C(=O)N[C@@H](CO)[C@H](O)[C@@H]1C[C@@H]1C(=O)N1CCCC1	3	-3	1	1	-13	/
O=C(CSc1nnc(-c2ccccn2)n1Cc1ccco1)c1ccccc1	22	-1	22	-1	-14	/
Cc1c(Cl)cccc1N=C1SCCN1C(=O)CN1C(=O)NC2(CCCC2)C1=O	22	-6	45	11	/	/
COc1ccc(NC(=S)NC(=O)c2cncc(Br)c2)cc1	16	-1	15	14	-8	/
COc1ccc(C/C(C)=N/NC(=S)Nc2ccc(C(C)C)cc2)cc1	40*	3	34	10	-29	25
CN1CCN(C(=O)OCCOCCOC(=O)N2CCN(C)CC2)CC1	/	2	/	/	0	/
SMILES	tim10-1 inh	V-ATPase pH	tim23-1 inh	TIM10 inh	PfHsp90 set2	tim10-1 conf
COc1ccc(CCN2C(=O)c3ccccc3NC2c2cc(Cl)c(O)c(OC)c2)cc1 (stereo unspecified)	5	1	23	0	-20	/
Cn1c(=O)n(C/C=C/c2ccccc2)c(=O)c2c1nc1n2CCCN1c1ccc(F)cc1	46*	2	34	32	-16	24
O[C@@H]1C[C@H](c2ccccc2)N(CC2CCCCC2)C[C@H]1n1cc(C2CC2)nn1	/	1	/	/	/	/
COc1ccc(C(OC(=O)c2ccco2)C(=O)NC2CCCCC2)cc1OC (stereo unspecified)	45*	-5	3	-2	/	1
CN(C)c1ccccc1C(=O)c1ccccc1N(C)C	40*	0	24	30	12	22
Nc1ccc(S(=O)(=O)N2CCOCCOCCOCCOCCOCC2)cc1	7	-2	-1	-9	7	/
Cc1ccccc1C(=O)NCC(=O)OCCCOC(=O)CNC(=O)c1ccccc1C	15	-2	14	12	-60	/
CCN1/C(=N\N)c2cccc3cccc1c23	35	0	44	37	-18	/
CC(=O)c1cccc(NC(=O)CCc2nc3sc4c(c3c(=O)[nH]2)CCCC4)c1	15	3	10	3	/	/
COc1ccc(C/C(=N\OC(C)=O)c2ccc(OC)cc2)cc1	46*	2	26	7	-12	45*
O=C(c1cccs1)c1c[nH]cc1-c1ccccc1	52*	-1	29	28	/	38*
COc1ccc([C@H]2C(C#N)=C([S-])N[C@](C)(O)[C@@H]2[n+]2ccccc2)cc1	/	-5	/	/	/	/
Oc1c(Br)cc(Br)cc1/C=N/N1CCN(Cc2ccccc2)CC1	/	0	/	/	-31	/
Cc1cc(NC(=S)Nc2ccccc2)ccc1Br	41*	-2	9	15	-50	7
CCCn1nc([N+](=O)[O-])c(C(C#N)c2nc3ccccc3o2)c(Cl)c1=O (stereo unspecified)	48*	1	42	30	3	36*
CCOc1ccc(OCC)c(NC(=O)CN2CCN(c3cccc(C)c3)CC2)c1	46*	-4	25	24	-10	29
Cc1ccc(S(=O)(=O)N2CCN(C(=O)COC(=O)CCOc3ccc(C(C)(C)C)cc3)CC2)cc1	49*	-3	33	28	-1	26
S=c1nc(C2CCCCC2)n(-c2ccccc2)[nH]1	44*	-3	30	34	-28	25
CCc1ccc(C(=O)COC(=O)CNC(=O)COc2ccccc2)cc1	42*	3	22	16	3	20
COc1ccc(C2=NCN(c3ccc(C)cc3)C(=S)N2)cc1	-3	2	0	3	2	/
Cc1cc(NC(=O)C(C)SCC(=O)N(C)Cc2c(F)cccc2Cl)no1 (stereo unspecified)	9	2	10	-15	14	/
CCn1c(CSc2nc3ccccc3s2)n[nH]c1=S	42*	-6	33	33	-19	32*
COc1ccc(/C=C(\C#N)C(=O)NCc2ccccc2)cc1	19	1	15	5	7	/
COc1ccccc1N1CCN(C(=O)c2ccc(-c3ccccc3)cc2)CC1	41*	5	31	28	-12	27
COc1ccc(Br)c(C(=O)OCC(=O)NC2CCCCCCC2)c1	/	3	/	/	/	/
CCOC(=O)CCCn1ccc2cc(S(=O)(=O)N3CCCC3)ccc21	30	0	27	10	-14	/
